Experimental data reported in PubChem BioAssay AID1745850 (National Center for Advancing Translational Sciences (NCATS), 2022).
In all, about 2,100 compounds went through this assay and about 260 (12%) were called active. Another 58% or so got no clear call; they are omitted. Some of the results follow. Values without a mark were called inactive. Calls come from the whole dose curve; as a rule, active = well fitted cell-killing curve with a large enough effect; inconclusive = small, poorly fitted or top-dose-only effect, or effect the other way; inactive = flat fitted curve, though single readings scatter.

Experiment: Viability Counterscreen for Confirmatory qHTS for Inhibitors of ATXN expression; note: nearly all actives have a fitted effect of over 50% in size
Settings: HEK-293 ATXN2-luc cells viability, CellTiter-Fluor, 24 h; activity change, negative = cytotoxicity: at the top concentration
Procedure, shortened: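 Cells with an ATXN2-luciferase reporter were dosed in a dilution series for 24 h at 37 degrees C. Viability was read first with Gly-Phe-AFC at 25 uM final (fluorescence, ex 405/em 540), then SteadyGlo luminescence. Medium-only wells defined 100% inhibition.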
Potency is the fitted concentration of half-maximal effect.

Compound	activity change, negative = cytotoxicity	Potency
O=C(CNc1cccc(C(F)(F)F)c1)Nc1cccc(S(=O)(=O)N2CCCC2)c1	-24.1% [at 57.5 µM]	–
Cn1nc(C(=O)N2CCN(c3ccc(Cl)cc3)CC2)c2c1-c1ccccc1S(=O)(=O)C2	-12.1%	–
NC(N)=N/N=C/c1ccc2cccc(OCc3ccccc3)c2n1	–	15.8 µM (active)
CC(Sc1nnc2c(n1)[nH]c1ccccc12)C(=O)N(C)C1CCCCC1 (configuration not stated)	–	20 µM (active)
O=c1c2c(nc3c(-c4cccc(Br)c4)c[nH]n13)CCCC2	–	12.6 µM (active)
Oc1ccc(C2CNCc3sccc32)cc1O (configuration not stated)	-19.8% [at 57.5 µM]	–
CCC(=O)NC(c1ccc(C)cc1)c1cc([N+](=O)[O-])c2cccnc2c1O (configuration not stated)	–	22.4 µM (active)
CCCCC(=O)N(C)c1c(CC)nc2c(OCc3ccc(Cl)cc3Cl)cccn12	-26.1%	–
CC(=O)Oc1ccc(Nc2ccccc2)cc1	-7.23%	–
COc1ccc(N(C)S(=O)(=O)c2ccc(Cl)c(C(=O)NCCc3ccc(Cl)cc3)c2)cc1	-28.2% [at 57.5 µM]	–
COc1ccc(Cl)cc1NC(=O)Nc1cccc([N+](=O)[O-])c1C	-5.63%	–
CCOC(=O)c1c(-c2ccccc2)oc2ccc(OCC(=O)NN)cc12	-25.4% [at 57.5 µM]	–
O=C(C1CCC(CNS(=O)(=O)c2cccs2)CC1)N1CCN(c2ccc(F)cc2)CC1 (configuration not stated)	-23%	–
Nc1c(C(=O)NCCN2CCOCC2)c2nc3ccccc3nc2n1CCc1ccccc1F	9.01% [at 57.5 µM]	–
CCn1c2ccccc2c2cc(NC(=O)COC(=O)c3cc(S(=O)(=O)N4CCCCC4)ccc3Cl)ccc21	1.01%	–
Cc1nc(SC2CC(=O)N(c3ccccc3)C2=O)n[nH]1 (configuration not stated)	-11.3% [at 57.5 µM]	–
O=C(NNc1ccnc2cc(Cl)ccc12)C1CCCCC1	-17%	–
OC(c1ccccn1)(c1ccccn1)c1ccccn1	-12.8%	–
Cc1cc([N+](=O)[O-])nn1Cc1ccc(C(=O)N/N=C/c2ccc(O)cc2O)cc1	–	10 µM (active)
CCn1c(C)nc2cc(C(=O)N/N=C/c3cccc(OC)c3O)ccc21	-17.1%	–
CCCC1CCC(c2ccc(C(=O)NN)cc2)CC1 (configuration not stated)	-2.67%	–
Cc1ccc(OCCNC(=O)c2cncc(Br)c2)cc1C	-20.8% [at 57.5 µM]	–
COc1cccc2c1C(=N)c1c(O)c3c(c(O)c1C2=O)CC(O)(C(C)=O)CC3OC1CC(N)C(O)C(C)O1 (configuration not stated)	–	4.47 µM (active)
Nc1nc(NCCCN2CCOCC2)nc(Nc2cccc(Cl)c2)c1[N+](=O)[O-]	-23%	–
Cn1c(SCC(=O)Nc2cc(Cl)cc(Cl)c2)nnc1-c1ccc2nonc2c1	-28.1%	–
Cc1ccc(-c2ccc(/C=N/c3ncn[nH]3)o2)cc1Cl	-16.1%	–
OC[C@@H]1[C@@H](c2ccc(F)cc2)C(c2ccccc2)=NN1c1ccccc1	28.7% [at 57.5 µM]	–
